# Screening data deposited in PubChem BioAssay by Broad Institute.
# The list is not random: actives were taken first. Their share in the collection is about 1.8%.
# CFTR F508del cor = CFTR F508del correction in bronchial cells. CFBE cells, YFP halide quenching; stimulated with forskolin plus potentiator P3; % fluorescence drop versus neutral controls. activity (quench increase), % at 7.58 µM. actives 0.36% (n = 350,000);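 active = mean added fluorescence quench of at least 8% versus neutral control, with both replicates also reaching 8%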;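 also: cells transiently co-express mutant CFTR-F508del with the halide-sensitive YFP; corrector assay measuring rescue of mutant channel to the surface after 24 h compound exposure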
# EWS-Fli inh = blocks EWS/Fli oncoprotein-driven transcription | inhibition, % at 12.6 µM | actives 0.67% (n = 350,000) | A673 NR0B1-luciferase reporter, viability-normalised;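 active = mean inhibition of at least 50% after viability correction, with every replicate also passing that limit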;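 also: firefly luciferase signal divided by Alamar Blue viability fluorescence both relative to DMSO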
# LGR2 antag = blocks bursicon-induced cAMP signaling via Drosophila LGR2. HEK293 LGR2, CRE-luciferase, bursicon-stimulated, 4 h. AID 720647. inhibition, % at 9.99 µM. actives 0.35% (n = 380,000);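 active = drop in luminescence signal, shown as inhibition above about 50% in the replicate tests, limit read from the data, passing the limit was not always enough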;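 also: agonist challenge used bursicon conditioned medium at about half maximal strength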
# PAX8 reporter = inhibitors of PAX8 transcriptional activity in RMG-I cells; RMG-I TPO-luciferase reporter, SteadyGlo, 24 h; inhibition, % at 12.6 µM; actives 1.2% (n = 360,000);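 active = mean replicate inhibition at least 60% with every replicate also reaching 60%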;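 also: luciferase light reporting Pax8 driven TPO promoter activity; plate controls were median of neutral control wells for no effect and mitoxantrone controls for full effect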
# Active calls of the source: *; ? = inconclusive; . = no result shown.
SMILES,CFTR F508del cor,EWS-Fli inh,LGR2 antag,PAX8 reporter
N#Cc1cccc(-c2ccc3c(c2)[C@@H]2[C@@H](CCN2C(=O)C2CCCCC2)[C@@H](CO)N3)c1,1,13,27,75*
COc1cc(/C=C/C(=O)c2ccc(NS(=O)(=O)c3ccc(C)cc3)cc2)cc(OC)c1O,.,.,47,81*
CCCNC(=O)C1(C)CCCN(Cc2cccc(Oc3ccccc3)c2)C1 (configuration not stated),1,15,9,7
COc1ccc(S(=O)(=O)N2c3ccccc3OCC2C(C)(C)C)cc1 (configuration not stated),1,58*,18,17
CC(C)Oc1ncnc2c1[nH]c1ccccc12,10*,-6,-5,10
C[C@H](CO)N1C[C@H](C)[C@@H](CN(C)C(=O)C2CC2)Oc2cc(C#Cc3ccccc3)ccc2S1(=O)=O,1,-1,6,.
CC(=O)Nc1cccc(N)c1,1,-10,20,.
O=C(/C=C/c1ccccc1)Nc1cccc(C(=O)O)c1,4,86*,103*,96*
COc1ccccc1N1CCN(C(=O)c2[nH]c(C(F)(F)F)nc2-c2ccccc2)CC1,1,72*,8,37
O=C(CCNC(=O)c1ccc(Br)cc1)Nc1ccc(S(=O)(=O)N2CCCCC2)cc1,2,-4,-3,-5
COc1ccccc1S(=O)(=O)N1CC[C@@H]2[C@H]1c1cc(-c3ccc(F)cc3)ccc1N[C@@H]2CO,0,6,-14,19
CCC(=O)N1[C@H](C(=O)NC2CCCCC2)[C@@H](CO)[C@@H]2Cn3c(cccc3=O)[C@@H]21,1,4,8,.
O=C(Nc1ccc(F)cc1)N1CC(=O)N2[C@@H](CO)[C@@H](c3ccc(-c4ccc(F)cc4)cc3)[C@@H]2C1,2,7,-8,0
CCOC(=O)c1sc(N(Cc2ccccc2)C(=O)COC(=O)c2ccccc2O)nc1C,.,-8,.,-37
CCCCCn1nc(-c2ccccc2)c2nc3ccccc3nc21,.,.,.,5
CC1OC2CC(=O)OC2C2=C1C(=O)c1c(O)cccc1C2=O (configuration not stated),7,50,100*,.
COc1ccccc1-c1cn(CC[C@@H]2CC[C@H](NC(=O)Cc3ccccn3)[C@@H](CO)O2)nn1,-2,1,2,8
C[C@@H]1CCCCO[C@H](CN(C)CC2CCCCC2)[C@H](C)CN([C@@H](C)CO)C(=O)c2cc(NC(=O)Nc3ccc(F)cc3)ccc2O1,-2,58*,16,8
CCC(=O)NC(C)c1cc(Cl)c2cccnc2c1O (configuration not stated),1,4,13,-4
COc1ccc(S(=O)(=O)N(C)C[C@@H]2OCCCC[C@H](C)Oc3ccc(NC(=O)NC4CCCCC4)cc3C(=O)N([C@@H](C)CO)C[C@@H]2C)cc1,-6,13,-10,66*
Cc1ccc(-c2ccc([C@@H]3[C@H](CO)N4CCCCN(C(=O)c5ccc(F)cc5)C[C@@H]34)cc2)cc1,-2,3,8,72*
CCN1CCCC(OC(=O)C(c2ccccc2)c2ccccc2)C1 (configuration not stated),-2,2,.,-8
COc1ccc(NC(=O)Nc2ccc3c(c2)C(=O)N([C@@H](C)CO)C[C@@H](C)[C@H](CN(C)Cc2ccc(C(F)(F)F)cc2)O3)cc1,4,-3,-1,91*
FC(F)(F)c1ccc(-c2nc3ccccc3s2)cc1,1,-66,-86,-50
O=C([C@H](O)c1ccccc1)N1CCC[C@H]1CO,1,4,2,20
SMILES,CFTR F508del cor,EWS-Fli inh,LGR2 antag,PAX8 reporter
Cc1nc2cc(C(=O)OCC(=O)Nc3cccc(Cl)c3)ccc2n1-c1ccccc1,.,-9,.,1
O=C(NCC1CCCO1)C(c1ccncc1)N(Cc1cccs1)C(=O)Cn1nnc(-c2ccc(F)cc2)n1 (configuration not stated),0,16,.,24
C[C@H]1CCCCO[C@@H](CN(C)S(=O)(=O)c2cccs2)[C@@H](C)CN([C@@H](C)CO)C(=O)c2cc(NC(=O)NC3CCCCC3)ccc2O1,0,23,26,97*
CCC(C(=O)NCc1ccc(F)cc1)N(CCc1ccccc1)C(=O)c1snc(C(N)=O)c1N (configuration not stated),-2,1,2,0
C[C@@H]1CN([C@H](C)CO)C(=O)c2cc(NC(=O)Nc3ccc4c(c3)OCO4)ccc2O[C@H]1CN(C)C(=O)Nc1ccc(C(F)(F)F)cc1,1,-42,20,65*
Cc1ccc(S(=O)(=O)Nc2ccc3c(c2)CC(=O)N([C@@H](C)CO)C[C@H](C)[C@H](CN(C)C(=O)Nc2ccc(C(F)(F)F)cc2)O3)cc1,2,14,-5,-18
COc1cccc(-c2ccc3c(c2)[C@H]2[C@H](CCN2S(=O)(=O)c2cccc(OC)c2)[C@@H](CO)N3)c1,3,-6,14,29
Cc1ccc(/C=C2/SC(=S)N(CCCC(=O)Nc3ccc(O)cc3)C2=O)cc1,-1,50,-63,81*
Cc1cc(S(=O)(=O)c2ccc([N+](=O)[O-])cn2)ccc1Br,2,36,?,86*
Cc1ccc(S(=O)(=O)NCc2ccccc2)cc1C(=O)NC1CCCCC1,-2,2,4,.
